Activity calls are given as the source filed them.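 Rule for the calls: active = Inhibition of the Kir2.1 potassium channel over 30% at some tested dose, plus a fitted dose response curve; inactive = no Kir2.1 inhibition at any dose, or no curve fitted.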
The compounds below were run against Inward rectifier potassium channel 2 (Mus musculus) (UniProt P35561) (assay: Kir2.1 channel inhibition, specificity check, SAR follow-up, selectivity assay for KCNK9 inhibitor project, cell-based, FluxOR thallium flux, CRC round 2 (AID 540321)). Details: Kir2.1-expressing cells; series mostly up to 30 µM.
Inward rectifier potassium channel 2 (Mus musculus), sequence (P35561 whole entry, looked up): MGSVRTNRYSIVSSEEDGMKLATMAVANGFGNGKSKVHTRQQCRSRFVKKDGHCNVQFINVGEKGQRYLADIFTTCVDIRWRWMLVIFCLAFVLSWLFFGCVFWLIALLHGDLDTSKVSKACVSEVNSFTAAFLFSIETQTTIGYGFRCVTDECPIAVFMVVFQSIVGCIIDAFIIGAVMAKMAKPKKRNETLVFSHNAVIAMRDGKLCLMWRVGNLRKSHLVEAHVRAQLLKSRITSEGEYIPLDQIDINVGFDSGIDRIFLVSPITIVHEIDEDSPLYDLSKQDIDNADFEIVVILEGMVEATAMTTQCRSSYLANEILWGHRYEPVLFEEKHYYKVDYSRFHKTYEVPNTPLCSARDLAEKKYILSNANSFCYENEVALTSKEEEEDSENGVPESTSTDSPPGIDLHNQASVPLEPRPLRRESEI

outcome, inactive:
CC(c1ccccc1)n1c(-c2ccco2)n[nH]c1=S (stereo unspecified)
CCOc1ccccc1C(=O)Nc1cccc(NC(=O)C2CCCC2)c1
O=C(Nc1cccc(NC(=O)c2ccccc2C(F)(F)F)c1)c1ccccc1
CCOc1ccccc1NC(=O)c1cccc(C(=O)NC2CCCC2)c1
COc1ccccc1C(=O)Nc1cccc(NC(=O)c2ccccc2OC)c1
CCOc1ccccc1NC(=O)c1cccc(NC(=O)c2ccc(C)cc2)c1
O=C(Nc1cccc(NC(=O)c2ccc(C(F)(F)F)cc2)c1)c1ccccc1
CCOc1ccccc1NC(=O)c1cccc(NC(=O)C2CC2)c1
CCOc1ccccc1NC(=O)c1cccc(NC(=O)c2cccc(C(F)(F)F)c2)c1
Cc1cccc(C(=O)Nc2cccc(NC(=O)c3ccncc3)c2)c1
O=C(Nc1cccc(NC(=O)c2ccccc2Cl)c1)c1ccccc1
Cc1ccccc1C(=O)Nc1cccc(NC(=O)c2ccccc2)c1
COc1ccc(C(=O)Nc2cccc(NC(=O)c3ccccc3)c2)cc1
O=C(Nc1cccc(NC(=O)c2ccc(Cl)cc2)c1)c1ccccc1
CCOc1ccccc1NC(=O)c1cccc(NC(=O)C2CCCCC2)c1
CCOc1ccccc1NC(=O)c1cccc(NC(=O)c2ccccc2)c1

Source: PubChem BioAssay AID540321 (Johns Hopkins Ion Channel Center, 2011)
